# Laboratory results reported in PubChem BioAssay (NCI).
# About 79,000 compounds went through this panel and 15% of them were active in at least one assay; those are over-represented in the sample as a whole. Unmarked numbers belong to inactive results. Activity calls are given as the source filed them. Rule as the data show it: active = growth inhibition above about 70%; inactive = the rest.
# How the values were obtained:
# [1] = NCI Yeast Anticancer Drug Screen. Data for the rad50 strain (AID 155);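 also: 0% = growth of vehicle-only cultures of the same strain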; conditions: S. cerevisiae rad50 strain growth inhibition; at 50.0 µM; stronger effect = higher value
# Procedure, shortened: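 Vehicle-treated cultures provide the reference for the growth inhibition reported for compound-exposed, repair-deficient yeast.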
# [2] = NCI Yeast Anticancer Drug Screen. Data for the mec2-1 strain (AID 157); conditions: S. cerevisiae mec2-1 strain, at 50.0 µM, stronger effect = higher value
# Procedure, shortened: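 Cells of the genetically defined mec2-1 yeast strain are incubated with test compound. Inhibition of growth is calculated against vehicle-treated controls.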
# [3] = NCI Yeast Anticancer Drug Screen. Data for the sgs1 mgt1 strain (AID 161);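 also: 0% = growth of cultures given vehicle only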; conditions: S. cerevisiae sgs1 mgt1 strain, at 50.0 µM, stronger effect = higher value
# Procedure, shortened: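 Genetically altered yeast, compound exposure, growth inhibition relative to vehicle.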
# [4] = NCI Yeast Anticancer Drug Screen. Data for the cln2 rad14 strain (AID 165);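 also: 0% = growth equal to vehicle treated cultures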; conditions: S. cerevisiae cln2 rad14 strain, at 50.0 µM, stronger effect = higher value
# Procedure, shortened: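 The screen exposed genetically defined yeast (cln2 rad14) to test compounds and scored growth inhibition relative to vehicle-treated controls.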
# [5] = NCI Yeast Anticancer Drug Screen. Data for the bub3 strain (AID 167); conditions: S. cerevisiae bub3 mutant strain, at 50.0 µM, stronger effect = higher value
# Procedure, shortened: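 Mutant yeast screening strain plus compound; vehicle-treated cultures serve as the 0% inhibition reference.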
# [6] = NCI Yeast Anticancer Drug Screen. Data for the mlh1 rad18 strain (AID 175); conditions: S. cerevisiae mlh1 rad18 strain growth inhibition; at 50.0 µM; stronger effect = higher value
# Procedure, shortened: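 Compound-treated yeast growth, normalised to vehicle controls. Strain bears defined DNA repair mutations.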
Structure (SMILES),growth inhibition [1],growth inhibition [2],growth inhibition [3],growth inhibition [4] [%],growth inhibition [5] [%],growth inhibition [6]
O=C(O)C(Nc1ccc(Cc2ccc(NC(C(=O)O)c3ccccc3)cc2)cc1)c1ccccc1 (stereo not drawn),94% (active),86% (active),92% (active),-4.5,37.7,90% (active)
C=CC(=O)NC(=O)/C=C/c1cccnc1,17.4%,-8.05%,1%,-3.25,10.7,5.5%
C/C(N=NS(=O)(=O)c1ccccc1)=C1\C=CC=CN1O,-7.9%,-1.5%,-4.55%,2.5,12.9,-9%
Cc1cc(Br)ncc1[N+](=O)[O-],-12.8%,3.3%,-1.25%,-6,-3.7,-7.6%
CC(=O)OC1(C)C(=O)OC/C2=C/CN(C)CCC(OC(=O)C(O)(C(C)Cl)CC1C)C2=O (stereo not drawn),4.75%,2.9%,-7.95%,13,-6.35,-43.9%
CCC1CN2CCc3cc(OC)c(OC)cc3C2CC1O (stereo not drawn),1.3%,40.4%,20%,-3.1,44.4,27.9%
CCOC(=O)c1c[nH]c2ccc(-c3ccccc3)cc2c1=O,4.65%,39.8%,4.6%,20.4,40.7,24.9%
CCCCOC(=O)c1cc2ccccc2oc1=O,34.5%,9.9%,25.1%,15.7,27.2,34%
CCn1c(=O)c2c3ccc(O)cc3[nH]c2c2ccc(O)cc21,-63.7%,-74.6%,-4.8%,-14.6,-23.8,-43.5%
COC(=O)C1CCCC(=O)C1C(=O)OC (stereo not drawn),1.35%,0.3%,-3.45%,-36.2,-23,2.05%
O=C(Oc1ccccc1)c1ccc(C(=O)Oc2ccccc2)cc1,9%,28.7%,15.8%,3.9,43.1,11.6%
CC(C)Cc1ncnc2n[nH]nc12,1.65%,8.5%,35.5%,35.4,20.4,17.8%
O=[N+]([O-])c1ccc(N/N=C(\Cc2ccccc2)c2ccccc2)c([N+](=O)[O-])c1,6.8%,2.25%,6.2%,-20.3,-5.75,2.3%
CC(=O)Nc1ccc(N=C/C=C/c2ccccc2)cc1,-24.6%,-56.5%,5.9%,2.05,-44.5,2.05%
COC1CCC(C(C)=O)C(C#N)(C#N)C1(C#N)C#N (stereo not drawn),-6.3%,-1.25%,-12.1%,-4.95,-12.5,-13.8%
C/C(Cc1cccc2ccccc12)=N/NC(N)=O,2.35%,-27.8%,-19.1%,-8,-12.1,-8.45%
C[N+](C)(C)CC(=O)N/N=C(/CC(=O)CC(C1=C(O)c2ccccc2OC1)c1ccccc1)C(=O)Nc1cccc(Cl)c1 (stereo not drawn),58%,39.5%,27.7%,34.4,28.4,5.5%
O=C(NC1CCCCC1)OC/C=C\c1ccccc1,7.2%,-12.7%,-7.8%,-6.95,12.3,3.8%
CSc1ccc2c(c1)Cc1cc(NC(C)=O)ccc1-2,8.8%,-9.05%,-4.25%,-12.3,-11.8,1.05%

Structure (SMILES),growth inhibition [1],growth inhibition [2],growth inhibition [3],growth inhibition [4] [%],growth inhibition [5] [%],growth inhibition [6]
COC(=O)C(C#N)=C(C)C,2.3%,-23.6%,16.9%,19.9,0.05,7.95%
CCCCCCc1cn([C@H]2C[C@H](O)[C@@H](CO)O2)c(=O)[nH]c1=O,-5.6%,-5.4%,7.2%,-12.8,3,9.15%
Nc1ccc2c(c1)C(=O)c1ccccc1C2=O,4.4%,-1.55%,-12.9%,6.55,8.95,-0.55%
CC(C)N(C(=S)[S-])C(C)C.CC(C)N(C(=S)[S-])C(C)C.[Zn],96.8% (active),96.8% (active),97.8% (active),24.1,59.5,97% (active)
CCCCCCC(c1c(O)cc(C)[nH]c1=O)c1c(O)cc(C)[nH]c1=O,-6.55%,-8.5%,9.55%,-8.4,-12.8,-11.9%
CNC(=S)C(N)CCCC1NC(=S)N(C)C1=O (stereo not drawn),7%,6.8%,-21.9%,16.7,8.95,0.7%
CCOC(=O)C1(C(=O)OCC)C(C#N)(C#N)C1(C#N)C#N,-0.8%,1.75%,-7.2%,-7.3,-1.65,-11.3%
CCCCOC(=O)c1ccc(NC(=O)CCC(C)Cl)cc1 (stereo not drawn),-15.7%,13.2%,-2.1%,-22.2,16.8,6.6%
NS(=O)(=O)c1ccc(NC(=O)/C=C\C(=O)O)cc1,-15.6%,-27.2%,17.1%,-1.4,-4.2,-9.6%
CC1(C)CC(Nc2ccccc2)=CC(=Nc2ccccc2)S1,-13.1%,-11.2%,-3.55%,-25.2,-32.5,-14.2%
NC(N)=NCC1CCCCCCN1 (stereo not drawn),-9.2%,-20.7%,-21.1%,18.6,-12.6,12.9%
Nc1nc2ncc(CCCNc3ccc(C(=O)NC(CCC(=O)O)C(=O)O)cc3)nc2c(=O)[nH]1 (stereo not drawn),33%,15.4%,8.3%,10.2,3.7,22.1%
O=C(O)c1cccc(CO)c1O,3.25%,-10.5%,-12.7%,-17.4,6.75,4.4%
CC12CC3(C)CC(C)(C1)CC(C(NC(C)(C)C)C(=O)O)(C2)C3 (stereo not drawn),16.8%,20.1%,11.9%,5.7,18.9,21.2%
CC(C)NC(=O)OCc1c(COC(=O)NC(C)C)c(Sc2ccccc2)n2c1CCC2,6.6%,-17.1%,1.85%,-27.6,9.1,16.2%
Cc1ccc2nc(N(C)C)nc(N)c2c1,-7.95%,2.05%,-5.45%,-7.85,-8.3,-6.2%
O=C1CCCCCCCCC1=O,3.5%,-6.4%,-11.3%,-4.05,-12.8,-11.2%
[C-]#[N+]C1(c2ccccc2)C2CC3CC(C2)CC1C3 (stereo not drawn),-1.7%,-7.05%,-4.35%,-16.9,-4.25,9.35%
COC(=O)CCOc1ccc(C)cc1,28.2%,12.9%,6.6%,10.3,-5.85,-21.9%
